An excerpt weighted towards active compounds, which were near 9.4% of everything screened.
NPC1 promoter act – activates the NPC1 promoter; 320,000 tested, 2.4% active; Huh7 NPC1 promoter luciferase reporter, 24 h; AID 485313; Potency, µM (titrated, usually from 9.22 µM), actives largely listed as activators; note: nearly all actives have a fitted effect of over 60% in size
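Cells: Huh7 expressing luciferase under the NPC1 promoter, 1500/well. Seeded 2 h, compound added, incubated 24 h at 37 °C. Luciferase reagent, 10 min ambient, then luminescence.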
FLuc counter – inhibits or activates purified firefly luciferase, miR-21 counter-screen; purified FLuc, Km substrates, luminescence inhibition; AID 588342; P08659; Potency, µM (titrated, usually from 57.5 µM), most hits filed as inhibitors; 360,000 tested, 6.9% active; note: nearly all actives have a fitted effect of over 55% in size
Target sequence (P08659 whole entry, looked up): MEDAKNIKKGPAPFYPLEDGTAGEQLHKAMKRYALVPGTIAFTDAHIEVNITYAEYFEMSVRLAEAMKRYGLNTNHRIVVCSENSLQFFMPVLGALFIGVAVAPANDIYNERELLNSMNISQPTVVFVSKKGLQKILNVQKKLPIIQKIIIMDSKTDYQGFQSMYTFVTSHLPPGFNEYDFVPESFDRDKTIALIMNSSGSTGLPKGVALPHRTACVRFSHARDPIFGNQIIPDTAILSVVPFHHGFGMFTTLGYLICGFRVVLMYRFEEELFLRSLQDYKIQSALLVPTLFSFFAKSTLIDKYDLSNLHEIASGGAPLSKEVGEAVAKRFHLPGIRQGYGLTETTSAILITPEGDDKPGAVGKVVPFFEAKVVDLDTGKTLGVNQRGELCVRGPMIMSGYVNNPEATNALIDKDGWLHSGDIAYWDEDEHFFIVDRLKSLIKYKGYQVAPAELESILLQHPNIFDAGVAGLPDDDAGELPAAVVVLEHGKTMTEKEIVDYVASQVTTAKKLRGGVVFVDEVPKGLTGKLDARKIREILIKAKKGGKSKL
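Purified P. pyralis luciferase, 10 nM final, with Km-level 10 uM D-luciferin and 10 uM ATP in 50 mM Tris acetate pH 7.5, 10 mM Mg acetate, 0.01% Tween-20, 0.05% BSA; 6-point qHTS titration about 60 µM downward; luminescence read.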
ELG1 DNA repair – ELG1-dependent DNA repair inhibition. HEK293T ELG1-luciferase reporter, luminescence, 16 h; DNA damage induced by 5-fluorouridine. Potency, µM (top dose mostly 46.1 µM), most hits filed as inhibitors. 330,000 tested, 2.3% active. AID 504467; note: nearly all actives have a fitted effect of over 55% in size
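Quantitative HTS, concentration-response format. 2,000 cells/well co-treated with 5-fluorouridine and compound, 16 hr in 5% CO2 at 37 °C; ONE-Glo luminescence read after 30 min.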
SMN2 splice up – increases expression of the SMN2 splice variant; HEK293 SMN2-luciferase splicing reporter, luminescence, 30-36 h; Potency, µM (doses to about 46.1 µM), most hits filed as activators; 210,000 tested, 2.8% active; note: nearly all actives have a fitted effect of over 55% in size
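HEK293 cells carry an SMN2 minigene-luciferase reporter in which exon 7 inclusion puts luciferase in frame. Cells were seeded at 2000 cells/well, attached for 10-12 hours, then exposed to compounds for 30-36 hours at 37C before ONE-Glo luminescence.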
Rab9 promoter act – activators of Rab9 promoter. Huh7 Rab9 promoter-luciferase reporter, luminescence, 24 h. Potency, µM (titrated, usually from 9.22 µM), usual class: activators. 320,000 tested, 2.8% active; note: nearly all actives have a fitted effect of over 60% in size
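Luciferase signal after 10 min detection reagent at ambient indicates Rab9 promoter upregulation; stably transfected Huh7 cells were treated 24 h with compound in DMSO at 37 °C, 5% CO2.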
ELG1 genotoxic – inducers of genotoxicity in HEK293T ELG1-luciferase cells; HEK293T ELG1-luciferase reporter, luminescence, 16 h; Potency, µM (series often up to 46 µM), usual class: activators; 330,000 tested, 1.3% active; note: nearly all actives have a fitted effect of over 60% in size
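ELG1-luciferase HEK293T cells, 2,000/well; compound pinned in; 16 hr, 37 °C, 5% CO2; ONE-Glo, 30 min RT; luminescence on CCD imager.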
Hits are given with their value; 0 = inactive; ? = inconclusive; - = not tested or not shown; [ ] = dose if it differs, or a comment. Calls come from the whole dose curve; as a rule, active = well fitted curve in the direction sought with a large enough effect; inconclusive = small, poorly fitted or top-dose-only effect, or another doubt; inactive = no such curve, though single readings can be large; an effect the other way counts as inactive or inconclusive.

SMILES | NPC1 promoter act | FLuc counter | ELG1 DNA repair | SMN2 splice up | Rab9 promoter act | ELG1 genotoxic
Cc1nc2cc(NC(=O)NCc3ccco3)ccc2n1C | 0 | ? | ? | ? | ? | 14.6µM
Fc1cccc(F)c1/C=C/c1ccc2ccccc2n1 | ? | 0.269µM | ? | - | 3.98µM | 0.581µM
CCOCCc1nnc(NC(=O)C(=O)c2cc(C)n(-c3cccc(C)c3)c2C)s1 | - | 0 | - | - | - | -
Cc1[nH]c2ccccc2c1C(=O)CSC(=S)N1CCCCC1 | ? | 9.5µM | ? | 8.9µM | ? | ?
CCC(NC(=O)c1cc(COc2ccc(Cl)cc2OC)on1)c1ccncc1 (stereo not given) | 3.5µM | 4.8µM | ? | - | 4µM | ?
CCOc1ccc(OCC)c(NC(=O)C(NS(=O)(=O)c2ccc(Br)s2)c2ccccc2)c1 (stereo not given) | - | 0 | - | 0 | - | -
CC(C)CCNC(=O)c1ccc2nc(CCc3ccccc3)oc2c1 | - | 0 | - | - | - | -
Cc1cccc(-c2nnn3c2nc(NCc2ccccc2)c2ccccc23)c1 | - | 0 | - | 0 | - | -
O=C(Nc1nc2cc3c(cc2s1)OCCO3)c1ccc(N2C(=O)CCC2=O)cc1 | ? | ? | ? | - | 0 | 0
Cc1cc(C(C)(C)C)cc(C)c1Cn1c2[n+](c3ccc(C(F)(F)F)cc31)CCCCC2 | 0 | 0 | 14.6µM | 0 | 0 | 0
CC(C)c1ccc(NC(=O)c2csnn2)cc1 | 1.6µM | 2.1µM | ? | ? | 1.8µM | 1.2µM
CN(Cc1ccccc1)S(=O)(=O)c1ccc(-c2cnc(C3CC3)o2)cc1 | - | 0 | - | - | - | -
COCCNc1ncnc2c1cnn2-c1ccc(Cl)cc1 | 1.8µM | 7.6µM | - | - | 1.8µM | -
Clc1ccccc1OCCn1nnc2ccccc21 | 3.2µM | ? | ? | - | ? | ?
COc1cccc(C(=O)NC2C(=O)N3C(C(=O)O)=C(COC(C)=O)CSC23)c1 (stereo not given) | 0 | 21µM | 0 | - | 0 | 0
CC(C)c1ccc(OCc2ccc(C(=O)N(C)C)o2)cc1 | 2.8µM | 24µM | ? | - | 1.6µM | 10µM
COc1ccc2cc3cc(C(=O)NCCc4ccc(OC)c(OC)c4)oc3nc2c1 | 0 | 0 | 5.17µM | 0 | 0 | 0
O=C(CN1CCN(c2nc(-c3ccccc3)cs2)CC1)Nc1ccc2c(c1)OCO2 | 0 | 0 | ? | 0 | 0 | 0
NC(=O)[C@@H]1CCNc2c(I)cc([N+](=O)[O-])cc2C(=O)N[C@@H](CO)C(=O)N[C@@H](Cc2ccc(O)cc2)C(=O)N1 | 0 | 0 | 0 | 0 | 0 | 0
COc1cc(/C=C2\SC(=S)N(NS(=O)(=O)c3ccccc3)C2=O)ccc1O | 0 | ? | ? | - | 0 | 0
Cc1cc(NC(=O)COc2ccccc2)cc(-c2nc3ccccc3o2)c1O | - | 0 | - | 0 | - | -
COc1ccc(OC)cc1 | - | - | 0 | 0 | - | 0
CSCCC(=O)Nc1nc(-c2ccccn2)cs1 | 0 | ? | 0 | 0 | 0 | 0
COc1ccc(NC(=S)Nc2cc(C)ccn2)c(OC)c1 | ? | 2.7µM | ? | 11µM | ? | ?
O=C(CCC(=O)N1CC2CCCN2c2ccccc21)NCc1ccc(F)cc1 (stereo not given) | - | 0 | - | - | - | -
SMILES | NPC1 promoter act | FLuc counter | ELG1 DNA repair | SMN2 splice up | Rab9 promoter act | ELG1 genotoxic
Oc1ccc(/C=N/Nc2ncnc3c2ncn3Cc2ccccc2)cc1O | 0 | 9.5µM | ? | 0 | 0 | ?
CCn1nc(C)c(Br)c1-c1nc(CS(=O)(=O)c2ccc(F)cc2)no1 | 0 | 0 | 0 | - | 0 | 0
O=C(c1cccc(F)c1)N1CCC2(CCN(Cc3ccccc3)CC2)CC1 | - | - | - | 0 | - | -
CCSc1nnc(NC(=O)c2ccco2)s1 | 0 | ? | ? | 11µM | ? | ?
COc1ccc(N/C=C/C(=O)c2cc(OC)c(OC)c(OC)c2)cc1 | 0 | 6µM | ? | - | 0 | ?
O=C(NCCSCc1c(F)cccc1Cl)c1ccc(CN2CCOCC2)cc1 | 0 | 0 | ? | 0 | 2.5µM | 0
Cc1ccc(Cl)cc1NC(=O)NCc1ccccn1 | 0 | 0 | 0 | - | 0 | 0
COCCn1c(SCC(=O)Nc2cccnc2Cl)nc2cc(Cl)ccc2c1=O | 0 | - | ? | - | 0 | 0
COc1ccc(/C=C/C2=NN(C)C(=O)CC2)cc1 | 2µM | 11µM | ? | 11µM | 2.8µM | ?
c1ccc2[nH]c(CSc3nc4ccccc4s3)nc2c1 | 0 | 15µM | 0 | 0 | 0 | 0
CCN(CC)CCOC(=O)/C=C/c1ccccc1 | 0 | 0 | 0 | - | 0 | 0
Cn1cccc1/C=N/NC(=O)Cc1cccs1 | 0 | 0 | ? | - | 0 | 0
C=CCSC1=N/C(=C\c2ccc(C(=O)O)cc2)C(=O)S1 | 0 | 11µM | 0 | 0 | 0 | 0
CC(=O)Oc1ccc(C(=O)Nc2cccc(NC(=O)c3ccco3)c2)cc1 | 0 | 15µM | 0 | - | 0 | 0
CC(=O)c1ccc(NC(=O)C2(c3ccccc3)CCOCC2)cc1 | 3.2µM | 13µM | ? | 0 | ? | ?
COc1ccc2c(c1)C(=O)[C@@H](OC(=O)NCCOc1ccccc1)[C@H](c1ccc(OC)c(Br)c1)O2 | - | - | - | 0 | - | -
COc1ccc2[nH]c3c(=O)n(Cc4ccc(C(=O)N5CCC(C(N)=O)CC5)cc4)c(=S)[nH]c3c2c1 | 0 | 21.3µM | 8.2µM | 0 | 0 | 0
FC(F)Oc1ccc(C2N=C(c3ccccc3)NO2)cc1 (stereo not given) | 2.8µM | 4.8µM | ? | - | 1.6µM | ?
COc1ccc(C(=O)Nc2nc3nccc(-c4ccccc4)n3n2)cc1 | 0 | 9.5µM | 0 | 0 | 0 | 0
Cc1[nH]n2c(=O)c3c(nc2c1-c1ccc(F)cc1)CCCC3 | 0 | 0 | 0 | - | 0 | 0
O=C(CCC(=O)OCC(=O)c1ccc(Cl)cc1)Nc1ccc(Oc2ccccc2)cc1 | - | 0 | - | 0 | - | -
O=C(CCCCn1c(=O)c2ccccc2n(CC(=O)Nc2ccccc2)c1=O)NCc1ccccc1Cl | - | 0 | - | 0 | - | -
Cc1ccccc1NC(=O)c1ccc(F)c(S(=O)(=O)N(C)C2CCCCC2)c1 | - | 0 | - | - | - | -
COc1ccccc1C(=O)Nc1cccc(-c2cn3ccsc3n2)c1 | 0 | 4.3µM | ? | 0 | 0 | 0
COc1ccc(NC(=O)Cn2c(=O)n(-c3cccc(C(F)(F)F)c3)c(=O)c3sccc32)cc1 | - | 0 | - | 0 | - | -
CNC(=O)/C(C#N)=C/c1c(N2CCN(c3cccc(Cl)c3)CC2)nc2c(C)cccn2c1=O | 0 | 0 | 21µM | - | 0[1.84 µM] | 0
